The values that follow come from PubChem BioAssay (EPA / NIEHS).

Records with an inconclusive call do not appear. Activity calls are given as the source filed them. How the source made its calls: active means hit-call score of the fitted dose curve at least 0.9, where 1 is the maximum; inconclusive means response in the unintended direction; inactive means score below 0.9.

Chain of Estrogen receptor (Homo sapiens) (P03372 whole entry, looked up): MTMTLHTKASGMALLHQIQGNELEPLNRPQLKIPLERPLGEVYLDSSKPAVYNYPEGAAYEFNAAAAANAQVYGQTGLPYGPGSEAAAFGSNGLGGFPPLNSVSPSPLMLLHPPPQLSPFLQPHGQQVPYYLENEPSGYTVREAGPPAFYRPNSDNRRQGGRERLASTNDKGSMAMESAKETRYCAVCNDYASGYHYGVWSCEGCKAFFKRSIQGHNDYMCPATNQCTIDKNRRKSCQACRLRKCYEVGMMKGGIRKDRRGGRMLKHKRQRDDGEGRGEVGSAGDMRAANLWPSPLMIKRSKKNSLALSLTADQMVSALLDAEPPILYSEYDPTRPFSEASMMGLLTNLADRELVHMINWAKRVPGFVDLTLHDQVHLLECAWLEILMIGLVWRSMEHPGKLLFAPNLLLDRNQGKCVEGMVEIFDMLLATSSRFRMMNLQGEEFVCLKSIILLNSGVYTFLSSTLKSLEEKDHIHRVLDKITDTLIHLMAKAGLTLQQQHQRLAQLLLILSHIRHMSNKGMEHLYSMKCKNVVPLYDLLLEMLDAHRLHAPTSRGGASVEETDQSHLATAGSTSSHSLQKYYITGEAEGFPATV

The first test has as its target Estrogen receptor (Homo sapiens) (UniProt P03372). Nature of the test: CCTE_Deisenroth_AIME_384WELL_LUC_Inactive: CCTE's 384-well Estrogen Receptor Transactivation Assay without AIME metabolic competence (ERTA luciferase; metabolism negative), Deisenroth Lab (AID 2284038).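 Further: VM7Luc4E2 breast cells given medium preincubated 2 h with S9-free microspheres; hits raise estrogen receptor luciferase signal so potencies reflect agonists.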 The gist of the method: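 Metabolism-negative mode: AIME lids stamped in alginate-water, no hepatic S9. 2 h chemical incubation → medium onto VM7Luc4E2 ERTA, 24 h. Readout luciferase luminescence; gain-of-signal fit vs 17beta-estradiol. Conc. 0.002 - 200 uM.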
Regarding `Nc1ccc2ccccc2c1`, the result was inactive.

With `CCOC(=O)c1ccccc1C(=O)OCC`, the result was inactive.

Turning to `O=C(O)CF`, the outcome was inactive.

As for `CCCCc1ccc(O)cc1`, the AC50 was 20.2 µM (active).

Turning to `O=c1ssc(Cl)c1Cl`, the compound was classed as inactive.

On to `COC(N)=O`, for which the outcome was inactive.

With `Nc1cc2c3c(c1)C(c1ccccc1)=N[C@@H](NC(=O)c1cccnc1)C(=O)N3CC2`, the call was inactive.

`CC(Cl)(Cl)C(=O)O`: the compound was classed as inactive.

Turning to `c1ccc(OP(Oc2ccccc2)Oc2ccccc2)cc1`, the AC50 was 75.4 µM (active).

Turning to `CCCCN(CC)C(=O)SCCC`, the compound was called inactive.

Turning to `CCCN(CCC)c1c([N+](=O)[O-])cc(C(C)C)cc1[N+](=O)[O-]`, the outcome was inactive.

Regarding `CCC(C)(C)c1ccc(O)cc1`, the AC50 is 1.52 µM (active).

For `CCOP(=S)(Oc1ccc([N+](=O)[O-])cc1)c1ccccc1` (centres undefined), the AC50 was 15.5 µM (active).

`[N-]=[N+]=[N-]`: the call was inactive.

Take `OCC1CO1` (centres undefined): the call was inactive.

For `CC(C)(C)OOC(C)(C)C`, the outcome was inactive.

Turning to `c1ccc2c(c1)Nc1ccccc1S2`, the AC50 was 27.7 µM (active).

For the compound `CCCCc1ccccc1`, the result was inactive.

For the compound `CCCCN(CCCC)SN(C)C(=O)Oc1cccc2c1OC(C)(C)C2`, the compound was called inactive.

Regarding `CCN(CC)c1ccccc1`, the outcome was inactive.

With `O=[N+]([O-])c1ccccc1`, the compound was classed as inactive.

For the compound `CCCCN(CCCC)N=O`, the AC50 is 85.5 µM (active).

Turning to `CCCCOCC1CO1` (centres undefined), the AC50 is 19.9 µM (active).

In the case of `CCCCC(CC)COP(=O)(Oc1ccccc1)Oc1ccccc1` (centres undefined), the outcome was inactive.

For the compound `ClC(Cl)c1ccccc1`, the call was inactive.

Regarding `Nc1ccc(Cl)cc1`, the call was inactive.

Test system in a further test: not listed separately
Nature of the test: CCTE_Deisenroth_AIME_384WELL_CTox_Inactive: Cytotoxicity Assessment (CTOX) in CCTE's 384-well Estrogen Receptor Transactivation Assay without AIME metabolic competence (metabolism negative), Deisenroth Lab (AID 2284039).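 Further: cell viability via live-cell protease substrate cleaved to fluorescent probe; cells exposed 24 h to medium preincubated 2 h with alginate-water beads without S9; loss of fluorescence signal means loss of viability.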 The method, boiled down: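 Metabolism-negative arm: chemicals (10-point, 0.002 - 200 uM) preincubated 2 h with alginate-water lids, medium moved onto VM7Luc4E2 cells for 24 h. Fluorescent live-cell protease readout; bidirectional curve fit.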
With `Nc1ccc2ccccc2c1`, the compound was called inactive.

For the compound `CCOC(=O)c1ccccc1C(=O)OCC`, the outcome was inactive.

For the compound `O=C(O)CF`, the outcome was inactive.

Take `CCCCc1ccc(O)cc1`: the compound was called inactive.

As to `c1ccc(OP(Oc2ccccc2)Oc2ccccc2)cc1`, the compound was called inactive.

For `CCCCN(CC)C(=O)SCCC`, the result was inactive.

In the case of `CCCN(CCC)c1c([N+](=O)[O-])cc(C(C)C)cc1[N+](=O)[O-]`, the compound was classed as inactive.

Consider `CCOP(=S)(Oc1ccc([N+](=O)[O-])cc1)c1ccccc1` (centres undefined), for which the call was inactive.

In the case of `OCC1CO1` (centres undefined), the compound was classed as inactive.

For the compound `c1ccc2c(c1)Nc1ccccc1S2`, the compound was classed as inactive.

`CCCCc1ccccc1`: the call was inactive.

For the compound `CCCCN(CCCC)SN(C)C(=O)Oc1cccc2c1OC(C)(C)C2`, the outcome was inactive.

As to `CCN(CC)c1ccccc1`, the result was inactive.

Regarding `O=[N+]([O-])c1ccccc1`, the call was inactive.

Take `CCCCN(CCCC)N=O`: the call was inactive.

With `CCCCC(CC)COP(=O)(Oc1ccccc1)Oc1ccccc1` (centres undefined), the outcome was inactive.

For the compound `ClC(Cl)c1ccccc1`, the result was inactive.

`Nc1ccc(Cl)cc1`: the call was inactive.

A word on the AC50: it is the midpoint of the concentration-response curve, whichever way the signal moves.
